Assay outcomes as filed in PubChem.
The list is not random: actives were taken first. Their share in the collection is about 2.9%.
HEK293 tox – qHTS of GLP-1 Receptor Inverse Agonists: Cytotox Screen | 0.13% of 410,000 active | Potency, µM (top dose mostly 38.3 µM), without a hit: top-dose activity change, negative = inhibition, usual class: inhibitors | HEK293 cAMP-luciferase reporter cells, luminescence, 24 h;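 further: loss of luciferase light is scored as toxicity; potency means the concentration at half of the fitted maximal effect; on the % scale 0 is the no-effect control and ±100 the full control effect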
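Seeding density was 200 cells/uL; after overnight-length (12 h) culture, 23 nL compounds went on for 24 h at 37 °C. Readout used a luciferase detection reagent, luminescence taken after 12 min at room temperature.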
LDHA block – qHTS assay for inhibitors of human lactate dehydrogenase | L-lactate dehydrogenase A chain (Homo sapiens), P00338 | purified LDHA, NADH/diaphorase-resazurin fluorescence; active compounds read low | activity change, % (values are at about 110 or 230 µM) | 0.15% of 480,000 active | AID 1347041, 2019; in the data active means activity change below about -30%; inconclusive means mostly about -25% to -30%;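 further: plate controls were DMSO wells for no effect and wells without enzyme for full effect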
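Remaining NADH was detected by diaphorase (0.133 mg/mL) converting 37 µM resazurin to fluorescent resorufin, read at 0 and 20 minutes. The preceding 5-minute room-temperature reaction used 2 nM LDHA, 0.2 mM sodium pyruvate and 0.06 mM NADH at pH 7.4.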
GLP-1R agonist – qHTS of GLP-1 Receptor Agonists; Glucagon-like peptide 1 receptor (Homo sapiens), P43220; HEK293 GLP-1R CRE-luciferase, luminescence, 4-6 h; cells express a hypersensitive GLP-1R form; Potency, µM (top dose mostly 45.6 µM), inactives show at the top dose activation, actives largely listed as activators; 0.007% of 380,000 active; further: potency means the concentration at half of the fitted maximal effect; % of control where 0% means no effect
Target sequence (P43220 whole entry, looked up): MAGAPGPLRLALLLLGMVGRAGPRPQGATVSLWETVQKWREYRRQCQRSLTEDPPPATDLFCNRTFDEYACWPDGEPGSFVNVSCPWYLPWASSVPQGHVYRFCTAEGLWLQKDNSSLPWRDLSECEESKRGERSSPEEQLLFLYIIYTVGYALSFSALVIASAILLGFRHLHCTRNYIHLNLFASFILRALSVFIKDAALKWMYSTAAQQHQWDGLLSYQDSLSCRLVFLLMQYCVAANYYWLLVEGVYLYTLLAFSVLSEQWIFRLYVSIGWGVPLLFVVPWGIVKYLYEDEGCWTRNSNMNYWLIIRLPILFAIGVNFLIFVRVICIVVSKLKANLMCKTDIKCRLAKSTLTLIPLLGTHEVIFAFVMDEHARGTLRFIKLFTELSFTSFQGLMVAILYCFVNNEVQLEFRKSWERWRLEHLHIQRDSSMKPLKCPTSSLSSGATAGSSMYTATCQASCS
p53 reactivator – qHTS assay for re-activators of p53 using a Luc reporter; H1299 p53-A138V BP100-luciferase reporter, luminescence, 24 h; AID 504706, 2011; 0.063% of 320,000 active; Potency, µM (series often up to 92.2 µM), without a hit: top-dose activity change, positive = activation, hits mostly activators; further: potency means the concentration at half of the fitted maximal effect; % of control where 0% means no effect; nearly all actives have a fitted effect of over 45% in size
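p53-null H1299 cells stably carrying temperature-sensitive p53-A138V and a BP100-luciferase reporter were pinned with compounds (4-point, 1:5 series) and held 24 hrs at 37 deg C. Luminescence was read 10 min after detection reagent.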
GLP-1R inv ag – qHTS of GLP-1 Receptor Inverse Agonists (Inhibition Mode) | Glucagon-like peptide 1 receptor (Homo sapiens), P43220 | HEK293 GLP-1R CRE-luciferase, luminescence, 24 h; GLP-1R form is constitutively active | Potency, µM (top dose mostly 38.3 µM), for inactives: at the highest dose activity change, negative = inhibition, hits mostly inhibitors | 1.6% of 410,000 active; further: potency means the concentration at half of the fitted maximal effect; on the % scale 0 is the no-effect control and ±100 the full control effect; nearly all actives have a fitted effect of over 55% in size
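HEK293 cells stably co-expressing constitutively active GLP-1R and a cAMP-responsive luciferase reporter were seeded in DMEM with 10% Nu serum, given compounds after 12 h, and incubated 24 h at 37 deg C. Luminescence was then read.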
ClpP mod – qHTS Assay for Activators of ClpP. Potency, µM (titrated, usually from 57.5 µM), for inactives: at the top dose activity change, negative = active. purified B. subtilis ClpP, FRET peptide cleavage, 20 min. AID 651965, 2013. 1.9% of 340,000 active; active means well fitted falling curve with a large enough effect; inconclusive means small, poorly fitted or top-dose-only effect; inactive means no such curve, though single readings can be large or run the other way; further: potency means the concentration at half of the fitted maximal effect; the source files actives as falling curves though it sought activators and does not explain the sign; nearly all actives have a fitted effect of over 65% in size
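ClpP 10 microg/mL final, pH 8 Tris/KCl buffer with BSA, glycerol, Tween-20; compound pinned in; FRET-FV substrate; RT 20 min; Ex320/Em430; ΔFRET vs ADEP 5.8 microM, DMSO, no enzyme.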
* hit, by the source's call; ? = inconclusive; nt = no result given. Unless noted, the call rests on the fitted dose curve; in most records, active means well fitted curve in the direction sought with a large enough effect; inconclusive means small, poorly fitted or top-dose-only effect, or another doubt; inactive means no such curve, though single readings can be large; an effect the other way counts as inactive or inconclusive.

SMILES	HEK293 tox	LDHA block	GLP-1R agonist	p53 reactivator	GLP-1R inv ag	ClpP mod
CCOC(=O)C(CC(=O)c1ccccc1)CC(=O)c1ccccc1	-16%	-1	18%	23%	-22%	0%
COc1ccc(Cl)cc1C(=O)NNC(=O)CSc1nnnn1C	5%	0	-1%	-3%	-10%	nt
O=C(/C=C/c1ccccc1Cl)Nc1cccc(S(=O)(=O)NC2=NCCCCC2)c1	-5%	1	9%	?	10µM*	0%
[N-]=C=C1C(=S)NC(=O)[C@H]([n+]2ccccc2)[C@H]1c1ccc(Cl)cc1	-1%	0	7%	1%	22%	nt
c1nnnn1C12CC3CC(CC(C3)C1)C2	-10%	1	-1%	5%	14%	2%
Cc1cc(N2CCC(C)CC2)nc(SCC(=O)c2ccccc2)n1	1%	1	1%	-8%	3.2µM*	2%
O=C(Cn1c(-c2cccs2)cc2ccccc21)NCCCN1CCN(c2ccc(F)cc2)CC1	1%	-1	nt	nt	?	32µM*
CCOc1ccc(-c2nc(CSCC(=O)NCCCN3CCCC3=O)c(C)o2)cc1	-1%	-2	3%	-7%	-11%	4%
C=CCN1CN(S(=O)(=O)c2cccs2)c2nc3ccccc3nc21	0%	2	1%	0%	0%	25µM*
Cc1c(-n2cc(C(=O)O)c(=O)c3cc(F)c(N4CCCC(O)C4)c(F)c32)c(=O)n(-c2ccccc2)n1C (configuration not stated)	8%	5	-2%	1%	0%	10µM*
CC(=O)Nc1ccc(S(=O)(=O)Oc2ccc(C(=S)N3CCCCC3)cc2)cc1	-15%	-5	2%	4%	?	4µM*
COCc1cc(=O)n2[nH]c(-c3cccc(Br)c3)cc2n1	9%	0	-4%	?	9%	?
CCn1c2ccccc2c2cc(NC(=O)Cc3ccc(S(=O)(=O)N4CCOCC4)s3)ccc21	-22%	0	-9%	-1%	10µM*	-2%
COC(=O)Cc1ccc(NC(=O)c2ccc3c(c2)C(=O)N(Cc2ccco2)C3=O)cc1	-11%	-3	-6%	8%	6%	-1%
O=c1ccc(/C=C/c2ccccc2)nn1Cc1ccc(Cl)cc1Cl	37%	-6	1%	0%	0%	28µM*
Cc1ccc(/C=N/NC(=O)c2ccc(-c3ccccc3)cc2)s1	nt	1	nt	nt	nt	nt
Cc1ccc(C)c(S(=O)(=O)N/N=C2/CCCc3ccccc32)c1	4%	-4	-5%	-2%	-8%	1%
CCOC(=O)c1cnc(-n2nc(C)cc2C)nc1NCc1ccc2c(c1)OCO2	?	-5	-2%	-3%	3.5µM*	?
CCCCCC(C(=O)O)C(C)CC(=O)NC1CCCCC1 (configuration not stated)	-5%	-8	-11%	-14%	1%	13µM*
COc1ccc(C(=O)Cn2c(NCCO)nc3ccccc32)cc1OC	-5%	-5	-3%	-15%	6%	-1%
Cc1cc(Cl)ccc1OCC(=O)OCC(=O)Nc1ccc(F)c([N+](=O)[O-])c1	-14%	6	6%	11%	3%	1%
